Shown are actives, neighbours in structure and some others; about 1.7% of the full set was active somewhere.
ABCB6 inh MLPCN: inhibitors of human ABC transporter ABCB6. Q9NP58. K562-ABCB6 porphyrin accumulation, flow cytometry, 1 h; active compounds read low. fluorescence ratio to DMSO, % at 10 µM. 360,000 tested, 0.19% active;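 active = fluorescence ratio to DMSO below 75%, the collection mean minus 3 SD; inconclusive = too few cells collected in the well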;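 note: signal is porphyrin accumulated inside mitochondria; lower ratio means ABCB6 inhibition with less porphyrin fluorescence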
TLR4 MyD88 comp: TLR4-MyD88 interaction inhibition in cells; O00206+Q99836; HeLa CL3-4 TLR4/MyD88 BLA complementation, FRET ratio; inhibition, % at 8.4 µM; 200,000 tested, 0.18% active; in the data active = inhibition above about 25%
Target sequence (O00206 whole entry, looked up): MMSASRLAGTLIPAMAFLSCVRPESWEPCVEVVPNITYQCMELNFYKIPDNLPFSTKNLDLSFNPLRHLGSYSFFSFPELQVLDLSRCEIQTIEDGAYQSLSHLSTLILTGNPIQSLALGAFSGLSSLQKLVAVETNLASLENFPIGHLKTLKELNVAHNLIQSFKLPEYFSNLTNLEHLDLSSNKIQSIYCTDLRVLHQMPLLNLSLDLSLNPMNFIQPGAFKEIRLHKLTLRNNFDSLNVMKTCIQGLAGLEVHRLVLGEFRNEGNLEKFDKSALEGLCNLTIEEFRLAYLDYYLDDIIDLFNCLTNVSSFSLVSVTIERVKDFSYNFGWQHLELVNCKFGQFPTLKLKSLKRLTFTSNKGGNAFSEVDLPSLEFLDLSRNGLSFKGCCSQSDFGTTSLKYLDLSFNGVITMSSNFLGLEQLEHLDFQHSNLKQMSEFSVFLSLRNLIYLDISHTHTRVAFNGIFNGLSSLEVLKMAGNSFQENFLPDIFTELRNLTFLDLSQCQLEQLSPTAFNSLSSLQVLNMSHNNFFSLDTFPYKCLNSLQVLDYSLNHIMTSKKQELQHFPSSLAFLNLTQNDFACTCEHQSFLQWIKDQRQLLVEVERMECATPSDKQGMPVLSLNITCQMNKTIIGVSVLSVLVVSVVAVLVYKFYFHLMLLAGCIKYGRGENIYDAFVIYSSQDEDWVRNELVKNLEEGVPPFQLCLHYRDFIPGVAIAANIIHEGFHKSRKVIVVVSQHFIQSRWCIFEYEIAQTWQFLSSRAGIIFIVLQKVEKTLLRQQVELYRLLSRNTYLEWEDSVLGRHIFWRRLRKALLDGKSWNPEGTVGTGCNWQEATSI
Target sequence (Q99836 whole entry, looked up): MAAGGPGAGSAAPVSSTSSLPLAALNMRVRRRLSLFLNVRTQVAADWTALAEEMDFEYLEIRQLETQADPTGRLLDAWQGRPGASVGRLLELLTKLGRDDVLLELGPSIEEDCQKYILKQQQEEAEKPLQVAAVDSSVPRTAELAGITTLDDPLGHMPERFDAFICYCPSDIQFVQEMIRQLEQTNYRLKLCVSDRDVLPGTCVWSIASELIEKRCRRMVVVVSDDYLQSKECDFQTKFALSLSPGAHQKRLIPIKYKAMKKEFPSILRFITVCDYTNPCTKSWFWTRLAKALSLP
TLR9-MyD88 block: blocks human TLR9 binding to MyD88; Q9NR96+Q99836; CHO BLA complementation TLR9-MyD88, CCF4 FRET ratio; inhibition, % at 4.98 µM; 340,000 tested, 0.21% active; AID 504734;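 active = inhibition above the mean over all tested compounds plus 3 SD, cut at about 21% in these data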
NOD2-RIPK2 inh: blocks binding of human NOD2 to RIPK2 | AID 624267 | CHO BLA complementation NOD2-RIPK2, CCF4 ratio | 360,000 tested, 0.38% active | inhibition, % at 4.98 µM | O43353; in the data active = inhibition above about 21%
Myeloid diff 2: myeloid differentiation induction; ER-HoxA9 myeloid progenitors, lysozyme-GFP differentiation, flow cytometry; calls only at 10 µM; 360,000 tested, 1% active; AID 624256;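 active = normalized GFP-positive differentiation at or above the plate's own cutoff, the solvent-only control mean plus 3 SD; inconclusive = no clear call, values can overlap the other calls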;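 note: cells exposed to compound for four days before flow analysis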
TLR9-MyD88 cf: TLR9-MyD88 interaction inhibition, confirmation; inhibition, % at 4.98 µM; 680 tested, 51% active; shares compounds with TLR9-MyD88 block; CHO TLR9/MyD88 BLA complementation, CCF4 FRET ratio; AID 540250;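 active = mean inhibition across three repeats above about 21% taken from the earlier screen, limit read from the data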;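 note: blue over green emission ratio reports constitutive TLR9 MyD88 association via BLA complementation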
BLA counter-1: beta-lactamase reporter inhibition, counter-screen artifact | shares compounds with TLR9-MyD88 block | CHO-BLA cells, CCF4 FRET ratio, BLA reporter | inhibition, % at 4.98 µM | 680 tested, 7% active;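 active = mean inhibition above a 50% cutoff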;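 note: counterscreen of TLR9-MyD88 hits on CMV-driven BLA in CHO-K1 cells; higher means less blue over green ratio so more BLA blockade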
TLR9 CHO cytotox: CHO cell toxicity counter-screen for TLR9-MyD88 inhibitors; shares compounds with TLR9-MyD88 block; TLR9-MyD88 CHO cells cytotoxicity, luminescence; inhibition, % at 4.98 µM; 680 tested, 39% active; AID 588336; in the data active = inhibition above about 11%
ABCB6 inh CP1: human ABCB6 transporter inhibition; shares compounds with ABCB6 inh MLPCN; K562-ABCB6 porphyrin accumulation, flow cytometry, 1 h; active compounds read low; ratio response (% of DMSO), % at 10 µM; 700 tested, under 10 active; AID 602430;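 active = repeat-averaged ratio response below 75% of DMSO, the collection mean minus 3 SD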;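 note: median porphyrin fluorescence at 575 nm with 488 nm excitation from mitochondria; lower ratio means less porphyrin signal so ABCB6 inhibition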
Myeloid diff: promotes myeloid progenitor differentiation | ER-HoxA9 myeloid progenitors, GFP/Mac1 double-positive flow | 2,300 tested, 2% active | shares compounds with Myeloid diff 2 | calls only | AID 651706;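 active = share of green or green-and-red cells above 9 and 9% in run 1 or 4 and 3% in run 2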
GFP autofluor: counter-screen for myeloid differentiation promoters: compound fluorescence; shares compounds with Myeloid diff 2; 2,300 tested, 7.4% active; ER-HoxA9 myeloid progenitors, no estrogen, GFP autofluorescence flow cytometry; vehicle wells 0%, positive control 100%; AID 651707; fluorescence response, % (concentration not given with the values);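 active = over 5% cells positive for green fluorescent reporter, or over 2% positive for both it and APC stain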
NOD2 RIPK2 conf: NOD2-RIPK2 interaction inhibition confirmed; 1,200 tested, 70% active; inhibition, % at 4.98 µM; AID 624370; CHO cells, NOD2-RIPK2 BLA complementation, CCF4 FRET; shares compounds with NOD2-RIPK2 inh;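 active = mean inhibition across replicates above a set limit taken from the earlier primary screen, cut at about 21% in these data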
BLA counter-2: counter-screen for NOD2-RIPK2 interaction inhibitors: BLA reporter. inhibition, % at 4.98 µM. shares compounds with NOD2-RIPK2 inh. CHO BLA reporter, CCF4 FRET ratio, counterscreen. 1,200 tested, 57% active. AID 624371;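 active = mean inhibition above the low-control mean inhibition plus three low-control SD, cut at about 11% in these data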
Each line names hits and unclear results; the compound was inactive in the other large screens (follow-up assays come after a bar, where shown).

CCC1(C)OC(c2ccccc2)=C/C(=C/C=C2C(=O)NC(=O)NC2=O)O1 (stereo not drawn)	TLR9-MyD88 block 33.2 | TLR9-MyD88 cf 24.8 | BLA counter-1 inactive | TLR9 CHO cytotox inactive
COc1ccc(-n2nnnc2C(CCSC)N2CCC(n3c(=O)[nH]c4ccccc43)CC2)cc1 (stereo not drawn)	none (no result: TLR4 MyD88 comp, TLR9-MyD88 block)
O=c1[nH]c2ccccc2n1C1CCN(Cc2ccc(-c3nc4ccccc4nc3-c3ccccc3)cc2)CC1	none (no result: TLR4 MyD88 comp, TLR9-MyD88 block)
CCCCCn1c(=O)c(C(=O)Nc2ccccc2Cl)c(O)c2ccccc21	Myeloid diff 2 active (no result: TLR4 MyD88 comp) | Myeloid diff inactive | GFP autofluor inactive
Fc1cccc(-c2ccc3c(c2)CNCc2cnnn2-3)c1	none (no result: TLR4 MyD88 comp, TLR9-MyD88 block)
CC(=O)N1CCC2(CC1)CC(=O)c1cc(OCC(=O)N3CCN(C)CC3)ccc1O2	ABCB6 inh MLPCN 58.0 | ABCB6 inh CP1 inactive
CC1=NCCc2c1[nH]c1cc(O)ccc21	TLR9-MyD88 block 32.1, NOD2-RIPK2 inh 54.2 (no result: TLR4 MyD88 comp) | TLR9-MyD88 cf 26.1 | BLA counter-1 inactive | TLR9 CHO cytotox inactive | NOD2 RIPK2 conf 49.5 | BLA counter-2 51.2
CCCCn1c(O)c(C(CC)=Nc2ccc(OC)cc2OC)c(=O)[nH]c1=O	none
CC(=O)N1CCC2(CC1)CC(=O)c1cc(OCC(=O)N3CCC4(CC3)OCCO4)ccc1O2	none
Nc1cc(Cl)c2nonc2c1[N+](=O)[O-]	TLR9-MyD88 block 52.2, NOD2-RIPK2 inh 73.6, Myeloid diff 2 inconclusive | TLR9-MyD88 cf 47.9 | BLA counter-1 inactive | TLR9 CHO cytotox 97.2 | NOD2 RIPK2 conf 75.6 | BLA counter-2 21.4
O=c1[nH]c2ccccc2n1C1CCN(Cc2ccc(-c3nc4ccc(F)cc4nc3-c3ccccc3)cc2)CC1	Myeloid diff 2 active (no result: TLR4 MyD88 comp, TLR9-MyD88 block) | Myeloid diff inactive | GFP autofluor inactive
CNCC[C@@H](Oc1ccc(C(F)(F)F)cc1)c1ccccc1	none (no result: TLR4 MyD88 comp)
O=C(CCN1CCOCC1)NCC(=O)Nc1ccc(Br)cc1C(=O)c1ccccc1	ABCB6 inh MLPCN 70.0 | ABCB6 inh CP1 inactive
CCOC(=O)c1c(-n2c(C)cc(/C=C3/C(=O)NC(=O)N(CC)C3=O)c2C)sc2c1CCCC2	ABCB6 inh MLPCN 73.0 | ABCB6 inh CP1 inactive
COc1ccc(C(=O)OCC2CN2c2cccc([N+](=O)[O-])c2)cc1 (stereo not drawn)	none (no result: TLR4 MyD88 comp, TLR9-MyD88 block)
C[CH2][Hg][S]c1ccccc1C(=O)O	TLR9-MyD88 block 52.0, NOD2-RIPK2 inh active, Myeloid diff 2 active (no result: TLR4 MyD88 comp) | TLR9-MyD88 cf 47.7 | BLA counter-1 inactive | TLR9 CHO cytotox 97.4 | NOD2 RIPK2 conf active | BLA counter-2 inactive
Cc1ccccc1NC(=O)N1Cc2ccccc2-n2nncc2C1	none (no result: TLR4 MyD88 comp)
COC(/C(C)=C/C=C/C(C)=C/c1coc(C)n1)C(C)C1CC(O)C2(C)OC2C=CC(C)C2CC(CC(=O)O2)CC2OC2C(=O)O1 (stereo not drawn)	none (no result: TLR4 MyD88 comp, Myeloid diff 2)
O=C1C2CC(CN3CCCCC23)C2CCCCN12 (stereo not drawn)	none (no result: TLR4 MyD88 comp, TLR9-MyD88 block)
O=[N+]([O-])c1c(Cl)c(Cl)c(Cl)c(Cl)c1Cl	none (no result: TLR4 MyD88 comp)
C[N+](C)(C)CC1CCCC(C[N+](C)(C)C)C1=O (stereo not drawn)	ABCB6 inh MLPCN 43.0, Myeloid diff 2 inconclusive (no result: TLR4 MyD88 comp) | ABCB6 inh CP1 68.0
O=C(NCC(c1cccnc1)N1CCN(c2ccc(F)cc2)CC1)Oc1ccccc1 (stereo not drawn)	none | Myeloid diff inactive | GFP autofluor inactive
Cc1cc(C)cc(N2C(=O)NC(=O)/C(=C\c3cccn3-c3ccccc3)C2=O)c1	TLR9-MyD88 block 22.2 | TLR9-MyD88 cf inactive | BLA counter-1 inactive | TLR9 CHO cytotox inactive
Fc1ccc(CNCCc2c[nH]c3ccccc23)cc1	ABCB6 inh MLPCN 69.0 (no result: TLR4 MyD88 comp) | ABCB6 inh CP1 inactive
COc1ccc(OC(=O)N(C)C[C@H]2OCc3cnnn3CCCC(=O)N([C@@H](C)CO)C[C@H]2C)cc1	none (no result: TLR4 MyD88 comp)
CCCCn1c(O)c(C(C)=NC(C)c2ccccc2)c(=O)[nH]c1=O (stereo not drawn)	ABCB6 inh MLPCN 72.0 (no result: Myeloid diff 2) | ABCB6 inh CP1 inactive
Fc1ccccc1CNCCc1c[nH]c2ccccc12	none (no result: TLR4 MyD88 comp)
COc1ccc(OC(=O)N(C)C[C@@H]2OCc3cnnn3CCCC(=O)N([C@@H](C)CO)C[C@@H]2C)cc1	none (no result: TLR4 MyD88 comp) | Myeloid diff inactive | GFP autofluor inactive
Cc1cccc(N2C(=O)NC(=O)/C(=C\c3cnc(-c4ccccc4)nc3)C2=O)c1	none
COc1cc(/C=C(/C)[N+](=O)[O-])ccc1OCc1ccccc1Cl	TLR9-MyD88 block 34.0, NOD2-RIPK2 inh 81.0, Myeloid diff 2 inconclusive | TLR9-MyD88 cf 33.8 | BLA counter-1 inactive | TLR9 CHO cytotox 98.9
CN1C(=O)/C(=C/c2cccn2-c2ccc3ccccc3c2)C(=O)NC1=S	none
CC1=NNC(=O)C1Br (stereo not drawn)	none (no result: TLR4 MyD88 comp)
COc1ccccc1NC(=O)c1cn(CCC#N)nc1-c1cccc(Cl)c1	none (no result: TLR4 MyD88 comp)
CC(C)CCn1c(=O)c(C(=O)Nc2ccccc2S(N)(=O)=O)c(O)c2ccccc21	none | Myeloid diff inactive | GFP autofluor 8.6
COC(=O)C1=C(c2ccc(OC(F)(F)F)cc2)C[C@@H]2CC[C@H]1N2C(=O)NCc1cc(C)oc1C(F)(F)F	none (no result: TLR4 MyD88 comp)
O=C1CC2OCC=C3CN4CCC56c7ccccc7N1C5C2C3CC46O (stereo not drawn)	none (no result: TLR4 MyD88 comp, TLR9-MyD88 block)
Cc1ncc(C(=O)O)n1C(C)c1ccccc1 (stereo not drawn)	none (no result: TLR4 MyD88 comp)
CCCCn1c(=O)c(C(=O)Nc2ccccc2C)c(O)c2ccccc21	none (no result: TLR4 MyD88 comp)
CC1=C(C)CN2CC(C#N)=C(N)C2C1 (stereo not drawn)	none (no result: TLR4 MyD88 comp, TLR9-MyD88 block)
CCCCn1c(O)c(C(CC)=Nc2ccc(OCC)cc2)c(=O)[nH]c1=O	ABCB6 inh MLPCN 74.0 | ABCB6 inh CP1 inactive

High-throughput results (PubChem BioAssay)
